In PMC4336329 (PLoS ONE, 2015):
Among all 310,000 compounds or so, about 14,000 (4.5%) showed an effect of 50% or more. The effect is printed as a negative number. Many of the other results were omitted from the sample, so strong results are more common in it than they were.

Molecular target: human ether-à-go-go-related gene (hERG) potassium channel (human, UniProt Q12809)
Assay: primary screen, population patch clamp on CHO cells stably expressing hERG; higher = less effect of the substance
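Further: peak tail current of the secondary pulse compared with the same well before compound.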

Chain of human ether-à-go-go-related gene (hERG) potassium channel (Q12809 whole entry, looked up): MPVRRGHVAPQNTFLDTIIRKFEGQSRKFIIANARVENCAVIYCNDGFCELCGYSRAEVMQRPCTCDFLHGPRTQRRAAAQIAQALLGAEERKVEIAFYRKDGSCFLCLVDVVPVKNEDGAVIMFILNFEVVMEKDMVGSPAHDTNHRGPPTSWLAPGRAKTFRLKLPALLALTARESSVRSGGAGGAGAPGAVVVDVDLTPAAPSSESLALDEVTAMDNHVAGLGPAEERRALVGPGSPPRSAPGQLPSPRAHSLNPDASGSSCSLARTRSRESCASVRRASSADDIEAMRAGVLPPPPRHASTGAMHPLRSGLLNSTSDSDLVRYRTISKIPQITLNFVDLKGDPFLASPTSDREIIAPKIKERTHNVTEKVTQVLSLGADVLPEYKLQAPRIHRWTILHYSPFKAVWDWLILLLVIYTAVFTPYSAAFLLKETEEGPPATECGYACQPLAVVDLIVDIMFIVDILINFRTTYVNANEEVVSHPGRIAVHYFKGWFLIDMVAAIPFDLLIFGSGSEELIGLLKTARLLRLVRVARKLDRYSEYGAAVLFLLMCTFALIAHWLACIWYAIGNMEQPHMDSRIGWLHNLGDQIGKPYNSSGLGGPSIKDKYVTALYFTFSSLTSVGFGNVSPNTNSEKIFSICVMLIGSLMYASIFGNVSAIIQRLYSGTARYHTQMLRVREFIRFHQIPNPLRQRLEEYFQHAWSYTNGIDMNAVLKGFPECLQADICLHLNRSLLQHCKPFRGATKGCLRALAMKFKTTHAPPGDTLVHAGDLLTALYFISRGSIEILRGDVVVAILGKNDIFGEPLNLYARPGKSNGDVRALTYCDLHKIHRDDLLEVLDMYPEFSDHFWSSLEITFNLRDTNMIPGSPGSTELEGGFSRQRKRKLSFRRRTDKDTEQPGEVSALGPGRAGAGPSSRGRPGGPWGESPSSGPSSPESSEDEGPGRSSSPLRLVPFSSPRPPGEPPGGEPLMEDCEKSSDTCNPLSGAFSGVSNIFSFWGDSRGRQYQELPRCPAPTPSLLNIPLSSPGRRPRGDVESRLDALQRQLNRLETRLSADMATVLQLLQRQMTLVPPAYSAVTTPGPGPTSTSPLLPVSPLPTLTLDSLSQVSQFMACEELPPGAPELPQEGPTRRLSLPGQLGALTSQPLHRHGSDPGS

| SMILES | hERG current change (%, negative = inhibition) at 10uM [%] |
| --- | --- |
| COc1cccc(NC(=O)C2CCN(Cc3cnn(-c4ccccc4)c3-n3cccc3)CC2)c1 | -45.5 |
| CSc1ccc(NC(=O)NCc2ccccc2)cc1 | 19 |
| CC(C)CN(CC(C)C)c1ccc(C=C2C(=O)NC(=S)NC2=O)cc1[N+](=O)[O-] | 9.99 |
| c1ccc(-c2nc(NC3CCCC3)c3ccccc3n2)cc1 | 20.5 |
| O=C(CCCCCNC(=O)N1CCn2c1nc1ccccc12)NCc1ccccc1Cl | -16.6 |
| O=C(Nc1cccc(O)c1)c1cc(-c2ccc3c(c2)OCO3)on1 | 11.3 |
| CC(=O)NC1CC2CCC(C1)N2Cc1ccc(C)cc1 (centres unmarked) | -25.4 |
| CCOc1cc(CNc2ccc3c(c2)CCC3)ccc1OC | -8.96 |
| COCc1ccc(C(=O)N(C)CC2CCCN(CCc3ccc(OC)cc3)C2)o1 (centres unmarked) | -69.5 |
| COc1ccc(C(=O)NCCSCc2ccccc2)cc1OC | -5.31 |
| COc1cc2c(cc1OC)CN(C(=O)c1cc(Cl)nc(Cl)c1)CC2 | 12.1 |
| Cc1c(C#N)c(NC(=O)CCl)n(Cc2ccc(F)cc2)c1C | 12.8 |
| CCOC(=O)c1ccc(NC(=O)NC2CC3CCC(C2)N3Cc2nnnn2Cc2ccco2)cc1 (centres unmarked) | -21.1 |
| O=C(NC(=S)Nc1ccccc1N1CCCC1)c1cccs1 | 7.27 |
| COC(=O)c1[nH]c2ccc(Br)cc2c1NC(=O)CN1CCCc2ccccc21 | -4.4 |
| C=C(C)CNC(=S)N/N=C1\CCCCc2ccccc21 | -60.3 |
| COc1ccccc1S(=O)Cc1ccc(C(=O)NCCc2ccc(Cl)cc2)o1 (centres unmarked) | -65.4 |
| Cc1ccc(C(C)C)c(OCc2nn(CC(=O)c3ccc(Cl)cc3)c3[n+]2CCCCC3)c1.[Br-] | -73.3 |
| COc1cc(CNn2cnnc2)ccc1OCC(=O)NC(C)(C)C | 1.29 |
| CC(=NCC1CCCO1)c1c(O)n(C2CCCCC2)c(=O)[nH]c1=O (centres unmarked) | -9.77 |
| COC(=O)CCCNC(=O)c1ccc(OC2CCN(CCc3ccccc3)CC2)cc1 | -47.7 |
| CCOC(=O)c1c(C)[nH]c(C(=O)OCc2ccc(F)cc2)c1C | -0.855 |

| SMILES | hERG current change (%, negative = inhibition) at 10uM [%] |
| --- | --- |
| CCNC(=S)NNC(=O)CCn1cc(C)cn1 | 20.7 |
| CC1=C[C@H](C)[C@H](c2c(F)cccc2Cl)CC1=O | 6.22 |
| Cl.O=C(CCN1CCCCCC1)Nc1cccc(F)c1 | -23.6 |
| COc1ccc2nc(C)cc(N/N=C/c3cccc(OC)c3O)c2c1 | -13 |
| Cc1ccnn1CCC(=O)N1CCCC(N2CCN(c3cccc(Cl)c3)CC2)C1 (centres unmarked) | -30.3 |
| Cc1sc2nc(C(C)C)nc(SCC(=O)NCc3ccco3)c2c1C | 2.82 |
| Cc1noc(C)c1COc1ccc(C(=O)OCC(=O)NCCN2C(=O)CSC2=O)cc1 | -8.06 |
| Cc1cc2c(c(=O)o1)C(c1cccs1)C(C#N)=C(N)O2 (centres unmarked) | 4 |
| CCOc1ccc(C2CC(=O)N(Nc3ccc([N+](=O)[O-])cc3[N+](=O)[O-])C2=O)cc1 (centres unmarked) | -51.7 |
| CCn1cc(C(=O)NCc2ccco2)c(=O)c2cc(S(=O)(=O)N3CCCCCC3)ccc21 | -53.3 |
| COc1ccc(S(=O)(=O)Cc2ccc(C(=O)N3CCN(c4cc(Cl)ccc4C)CC3)o2)cc1 | 9.01 |
| CCn1nnc(NC(=O)Cc2ccc(Cl)cc2)n1 | 3.52 |
| COc1ccc(C(=O)CC(=O)C(=O)Nc2ccc(Cl)cc2)cc1 | 7.74 |
| CC(NC(=O)C1CCN(C(=O)c2ccc(F)cc2)CC1)c1ccc(-n2ccnc2)cc1 (centres unmarked) | -64.7 |
| C=CCn1cc(C(=O)NCCN(CC)CC)c(=O)c2cc(S(=O)(=O)N3CCCCCC3)ccc21 | -71.6 |
| O=C(c1ccc(OC2CCN(C/C=C/c3ccccc3)CC2)cc1)N1CCCCC1 | -53.1 |
| CN(CCc1ccccn1)C(=O)c1cccnc1Oc1ccccc1 | 11.3 |
| Fc1ccc(-c2cn(-c3ccccc3)c3[n+]2CCS3)cc1.O.[Br-] | -45.3 |
| N=c1c(C(=O)NCc2ccco2)cc2c(=O)n3ccccc3nc2n1C1CCCC1 | -77 |
| COc1ccc(S(=O)(=O)NCc2ccco2)c2ccccc12 | -9.68 |
| CNc1nc(-c2c(C)n(C)c3ccc(OC)cc23)cs1 | 19.2 |
| CC(C)(C)C(=O)NC(=S)NNC(=O)c1sc2ccccc2c1Cl | 5.79 |

| SMILES | hERG current change (%, negative = inhibition) at 10uM [%] |
| --- | --- |
| COc1ccc(-n2nc(C(=O)N3CCC(C#N)CC3)c3c4ccccc4n(C)c3c2=O)cc1 | -55.5 |
| CCC(CC)C(=O)Nc1ccc(-c2cn3cccnc3n2)cc1 | 4.74 |
| Cc1ccc(C(=O)/C=C/Nc2ccccn2)cc1 | -1.05 |
| COc1ccccc1/C=C/CN1CCN(Cc2ccc(F)cc2)C(CCO)C1 (centres unmarked) | -51 |
| Cc1nn(CCCC(=O)N2CCc3ccccc3C2)c(=O)c2cc3sccc3n12 | -75.5 |
| Cc1cc(Oc2nnnn2-c2ccccc2)ccc1Cl | -15.3 |
| CC(=O)Nc1cccc(N(C(=O)C2COc3ccccc3O2)C(C(=O)NC2CCCCC2)c2cn(C)nc2C)c1 (centres unmarked) | 24.1 |
| O=C(C1CC1)N1CCC(c2nc(-c3ccc(S(=O)(=O)N4CCCC4)cc3)no2)CC1 | -13 |
| Cc1cccc(-c2nnc3n2N=C(c2ccccc2Br)CS3)c1 | -14.4 |
| Cl.c1ccc(N2CCN(c3nc(NCc4ccco4)c4ccccc4n3)CC2)cc1 | -73.6 |
| Oc1ccc(/C=N/N=C(c2ccccc2)c2ccccc2)c(O)c1O | 8.49 |
| O=C(CN1CCCCC1)NNc1nc(-c2ccccc2)c2cc(Br)ccc2n1 | -55.4 |
| CSc1ccc(NC(=O)NCCCN2CCC(Cc3ccccc3)CC2)cc1 | -75.9 |
| CC1C(=O)N2CCCc3cc(NC(=O)C4CCCCC4)cc1c32 (centres unmarked) | 4.17 |
| O=C(CSc1nc2ccsc2c(=O)n1Cc1ccc(C(=O)O)cc1)NCc1ccco1 | 2.08 |
| CCCCNC(=O)CCc1nc2cccnc2n1Cc1ccc(OC)cc1 | -18.1 |
| CCN(CC)CCCNC(=S)N(Cc1cccnc1)Cc1cc2cccc(C)c2[nH]c1=O | -1.68 |
| COCCNC(=O)/C(C#N)=C/c1ccc(O)c([N+](=O)[O-])c1 | 14.7 |
| Nc1c(S(=O)(=O)c2ccccc2)c2nc3ccccc3nc2n1CCN1CCOCC1 | -38.2 |
| COc1ccc(Cl)cc1NC(=S)NCCc1ccc(S(N)(=O)=O)cc1 | 5.52 |
| COc1ccc(NC(=O)Cc2nnc(SCC(=O)NC3CCCC3)n2C)cc1 | 15.3 |
| CC(=O)Nc1ccc(S(=O)(=O)NNC(=S)NCc2ccco2)cc1 | 12.1 |

| SMILES | hERG current change (%, negative = inhibition) at 10uM [%] |
| --- | --- |
| Br.COc1ccc(C2=CSC3=NCCN23)cc1F | -13.9 |
| Cl.O=C(CN1CCCC1)Nc1ccc(Br)cc1 | -1.25 |
| O=C(N/N=C/c1ccsc1)c1ccc2ccccc2n1 | -2.2 |
| Cc1cc2c(cc1C)-c1nnnn1C(C)(C)C2 | 15.2 |
| COc1ccc(CCC(=O)NCCOc2ccc(Cl)cc2)cc1 | -7.98 |
| COc1ccc(OC)c(-c2nn(-c3ccccc3)cc2C(=O)NCC(c2ccco2)N2CCCC2)c1 (centres unmarked) | -63.7 |
| CCCCn1c(O)c(C(CC)=NCc2ccco2)c(=O)[nH]c1=O | -35.4 |
| Cc1nn(-c2ccccc2)c(C)c1NC(=O)COC(=O)CCc1ccccc1 | -10.2 |
| O=C(CN1CCC(NC(=O)C2CC2)CC1)Nc1ccccc1[N+](=O)[O-] | 22.1 |
| COc1ccc(C(=O)CC(=O)C(=O)Nc2cccc(C(C)=O)c2)cc1 | 29.9 |
| O=C(CCNC(=O)c1ccc(Br)cc1)Nc1cccc(S(=O)(=O)N2CCCC2)c1 | -32.7 |
| O=C(NCCCl)NNc1c(Cl)cc(Cl)cc1Cl | 10.3 |
| CCN1/C(=C2/SC(=S)N(C)C2=O)C=Cc2cc(C)ccc21 | -1.96 |
| COc1ccc2c(c1)c(=O)c(C(=O)c1ccc(C)cc1)cn2CC(=O)Nc1ccc(F)cc1 | -10.1 |
| Cc1ccc(-c2nn(-c3ccc(F)cc3)cc2C(=O)NC2CCC(O)CC2)cc1 (centres unmarked) | 14.4 |
| Cc1ccc(C)c(S(=O)(=O)NCCCc2ccccc2)c1 | -1.65 |
| Cn1c(SCC(=O)N2CCN(Cc3ccccc3)CC2)nnc1-c1ccncc1 | -2.39 |
| Cc1cc(-n2cccn2)ccc1CN1CCN(C2CCCC2)C(CCO)C1 (centres unmarked) | -73.5 |
| O=C(CN1CCc2ccccc2C1)NCC(=O)Nc1ccc(F)cc1 | 13.5 |
| CCN1CCN(c2nc(N)c([N+](=O)[O-])c(Nc3ccc(C)cc3)n2)CC1 | -68.9 |
